Several values for one entry are separate records, joined by “and”; a condition that tells them apart may be missing. Identical values can stand only once. Records with an inconclusive call do not appear. Activity calls are given as the source filed them. Calls come from the whole dose curve.
Assay: qHTS Assay for Lipid Storage Modulators (AID 1519); for activity change, negative = inhibition: % is set by controls: 0 for no effect and ±100 for the full control effect
Settings: Drosophila S3 cells, BODIPY lipid droplet/cell ratio, laser cytometry, cells loaded with oleic acid
Excerpt: NIH Molecular Libraries Probe Production Centers Network [MLPCN]
NIH Chemical Genomics Center [NCGC]
Assay Submitter (PI): Beller, Mathias; Max-Planck-Institut fur Biophysikalische Chemie
NCGC Assay Overview: Storing lipids as a reservoir for energy or the anabolism of elementary metabolites is a common feature of probably all cells and is conserved from bacteria to humans. The universal cellular lipid storage organelle is the so-called lipid storage droplet (LD). Although ubiquitous, LDs share a simple structure composed of a hydrophobic core that harbors the storage lipids, which is shielded by a droplet-specific phospholipid monolayer to which proteins are attached. The current model of LD biogenesis involves an incorporation of the lipid core into the membrane leaflets of the endoplasmic reticulum (ER) followed by a subsequent budding-like maturation of a LD, which ultimately pinches off. Once released, LD volume can increase by localized lipogenesis or fusion of existing droplets. Storage lipids are re-mobilized enzymatically by lipase activity. Lipase regulation in the adipocyte is heavily studied and involves multiple components including catecholamine signaling, the LD-associated proteins Perilipin and comparative gene identification-58 (CGI-58) and at least two lipases named hormone sensitive lipase (HSL) and adipocyte triglyceride lipase (ATGL). LD regulation outside of the adipocyte is poorly understood and only few components are known. However, there is an urgent need to learn more about ectopic fat depots as mislocalized storage of lipids, for example in the liver or muscle, is an eminent health problem associated with insulin resistance or the metabolic syndrome. We developed a laser-scanning cytometer assay to enable 1,536-well screening and combined the results of the small molecules screen with an RNAi database based on lipid storage.
NCGC Assay Protocol Summary:
We dispensed 4 uL of cells at 1.25 x 10^6 cells/mL into LoBase Aurora COC 1,536-well plates (black walled, clear bottom) with a bottle-valve solenoid-based dispenser (Aurora) to obtain 5,000 cells/well. Triacsin C (Sigma-Aldrich T-4540), an inhibitor of long-chain fatty acyl CoA synthetase that blocks synthesis of triglycerides, was used as a positive control for lipid under-storage. A total of 23 nL of compound solution of different concentrations were transferred to the assay plates using a Kalypsys pin tool equipped with a 1,536-pin array containing 10-nL slotted pins (FP1S10, 0.457-mm diameter, 50.8 mm long; V&P Scientific). One microliter of oleic acid (400 uM) was added, and the plate was lidded with stainless steel rubber gasket lined lids containing pinholes. […] Fluorescence was detected by excitation of the fluorophores with a 488-nm laser on an Acumen Explorer (TTP Lab Tech). The total intensity in channel 1 (500-530 nm) reflected lipid droplet accumulation. […] The ratio of the total intensity in PMT channel 1 over total intensity of channel 3 was also calculated. Percent activity was computed relative to an internal control (100% inhibited lipid droplet deposition due to the presence of 20 uM Triacsin C), which was added to 32 wells/plate.

[1] = measured here: cell count channel max response
[2] = measured here: lipid channel max response

Compound	activity change, negative = inhibition (at 25.7 µM (top of the series))	activity change, negative = inhibition (at 57.5 µM (top of the series))	max response [1]	max response [2]
CCCSc1ccc2nc(NC(=O)OC)[nH]c2c1	-1.88% (inactive)	9.19% (inactive)	-8.08% and -12.8%	-10.3% and -11.2%
Nc1ccc(O)c(C(=O)O)c1	1.25% (inactive)	–	-4.23%	-4.44%
OCC1O[C@H](O)C(Cl)C(O)C1O (stereo not given in full)	–	0.529% (inactive)	-14.2%	-14.7%
Oc1c(Br)cc(Br)c2cccnc12	–	1.03% (inactive)	0.383%	3.22%
COc1cc(OC)c(/C=C2/C(=O)Nc3ccccc32)c(OC)c1	–	-1.27% (inactive)	30.4%	28.6%
Oc1ccc(C2CNCc3sccc32)cc1O (stereo not given)	–	-2.2% (inactive)	25.9%	25.8%
O=C(O)CCCC[C@@H]1CCSS1	–	-3.03% (inactive)	-26.8%	-29%
O=C1CN(/N=C/c2ccc([N+](=O)[O-])o2)C(=O)N1	–	8.89% (inactive)	3.43%	14.3%
Cc1ccc(C(=O)O[C@H](C(=O)O)[C@@H](OC(=O)c2ccc(C)cc2)C(=O)O)cc1 (tested in a mixture with another compound)	–	-0.359% (inactive)	35.2%	38.6%
O=c1[nH]c2ccccc2n1CCCN1CCN(C(c2ccccc2)c2ccccc2)CC1	–	0.533% (inactive)	44.5%	44%
O=c1cc(-c2ccccc2)oc2c(O)c(O)ccc12	–	-5.17% (inactive)	-10.5%	-5.87%
COc1cc(C(O)CO)ccc1OS(=O)(=O)O (stereo not given)	–	0.915% (inactive)	-36.7%	-37%
O=C1NC(O)=NC1(c1ccccc1)c1ccccc1	–	1.6% (inactive)	-13.9%	-13.3%

— PubChem BioAssay (NCATS)
